Where “and” joins values, the source holds several entries; their conditions need not be identical. Equal entries are not always repeated. Compounds without any hit were thinned out: in the full panel of roughly 83,000, 20% have a hit.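 Growth was measured after 48 h exposure to one concentration of compound in 96-well plates. Values under 10 count as active.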 Calls of active or inactive are those of the source.

This experiment relates to HL-60(TB) leukemia. The experiment is described as follows: NCI-60 one-dose screen, 48 h (100 = growth as untreated, 0 = no growth, -100 = all killed). Particulars: 10 µM unless noted.
With `CN(C)c1ccc(-c2cc(-c3cccc(NS(C)(=O)=O)c3)nc(N)c2C#N)cc1`, the growth is 2.91% (active). In the case of `Cc1cc(NC(=O)NC(=O)c2ccccc2N(C)C)ccc1Oc1ncc(Br)cn1`, the growth was -13.6% (active) and 20.7% (inactive). With `CCCCn1c(=O)[nH]c(N)c([C@@H]2c3c([nH]c(=O)n(CCCC)c3=O)Oc3ccc4ccccc4c32)c1=O`, the growth was 13.4% (inactive). As for `COc1ccc(CC(C#N)c2cc3ccccc3[nH]2)cc1` (stereo not given), the growth is 97.5% (inactive). In the case of `Cc1ccc(C(=O)Nc2ccccc2C(=O)N/N=C(\c2ccccc2)c2ccccn2)cc1` it was 2.36% (active); in that of `Cc1cc(Cl)ccc1NC(=O)c1cc2ccccc2cc1O`, 1.45% (active). Then `COc1cc2c(cc1OC)C1(C)N(CC2)C(=O)OC1(C)C` (stereo not given), with -79.2% (active). Regarding `Cc1ccc(NC(=O)NC(=O)CSc2nc3ccccc3nc2C)cc1`, the growth is 67.9% (inactive). Then `COc1ccc2nc(C)cc(Nc3ccc(Cl)cc3)c2c1`, with 95.6% (inactive); and `Nc1nc(N)c2nc(CNc3ccc(C(=O)NC(CCC(=O)O)C(=O)O)cc3)cnc2n1` (stereo not given), with 35.3% (inactive) and 49.9% (inactive); and `O=C(NC(=S)Nc1ccc(-c2nc3ccccc3[nH]2)cc1)c1ccc2ccccc2c1`, with 40.7% (inactive).

As for `CCOP(C)(=O)/C(Cc1ccc(OC)c(OC)c1)=N\O` (stereo not given), the growth is 98.1% (inactive). Then `Cc1ccc([C@@H]2C[C@H](O)Cc3ccccc3N2)s1`, with 121% (inactive); and `Cc1ccc(Sc2nnc(/N=C3\C(=O)Nc4ccccc43)s2)cc1`, with 95.9% (inactive); and `Cn1cccc1C(=O)C1C(c2cccc([N+](=O)[O-])c2)C2C3CCCCC3CN2C12C(=O)Nc1ccc(Cl)cc12` (stereo not given), with 17.8% (inactive).

Regarding `O=Cc1ccccc1C(=O)O`, the growth is 111% (inactive). In the case of `O=C(Cc1ccc(/C=C/C(=O)c2ncc[nH]2)cc1)Nc1ccccc1` it was 7.76% (active); in that of `CN1CCN(c2ccc3nc(-c4c(N)c5c(F)cccc5[nH]c4=O)[nH]c3c2)CC1`, 12.9% (inactive) and 3.6% (active). Then `CCn1c(Cc2ccccc2Nc2c(Cl)cccc2Cl)nnc1SCC(=O)Nc1ccccc1C(F)(F)F`, with 86.9% (inactive).

On to `Cc1ccc(C2=Nc3c(ccc4c(C)c(C)c(=O)oc34)OC2)cc1`, for which the growth is 98.3% (inactive).

As for `O=C(CC12CC3CC(CC(C3)C1)C2)NCCOCCOCCNC(=O)c1cc2c(o1)C(=O)c1ccccc1C2=O`, the growth was -16% (active).

For the compound `COc1ccc(N2CCC(=O)NC2=S)cc1`, the growth was 101% (inactive). In the case of `CCCCOc1ccc(/C=N/Nc2cc(C)nc3ccc(Cl)cc23)cc1` it was -30.2% (active); in that of `COc1cnc2c(c1)C(=O)c1c-2n(CCCNC(C)C)c(=O)c2cc(Cl)ccc12`, -69.1% (active); in that of `O=C(CO)C(O)C(O)C(O)C(O)CO` (stereo not given), 101% (inactive) and 102% (inactive).

Regarding `CN(C)c1ccc2nc3ccc(=O)cc-3sc2c1`, the growth is -21.3% (active) and -7.59% (active). Then `O=C(/C=C/c1c(-c2ccccc2)[nH]c2ccccc12)S(=O)(=O)c1ccccc1`, with -22.1% (active); and `O=C(O)c1cn(C2CC2)c2cc(N3CCN(C(=O)c4cc(-c5ccc(Cl)cc5)nc5ccccc45)CC3)c(F)cc2c1=O`, with 101% (inactive). In the case of `Clc1ccc(Sc2cnc(-c3ccccc3)o2)cc1` it was 99.5% (inactive). In the case of `COc1ccc(Cl)cc1NC(=O)c1cc2c([nH]1)-c1nc(NC(=O)C(C)(C)C)sc1CC2` it was 60.9% (inactive).

With `CN1CCCC1c1cccnc1` (stereo not given), the growth is 105% (inactive). As for `CCC(C)NC(=O)c1ccccc1C` (stereo not given), the growth is 111% (inactive). Then `COc1ccc2sc3c(NCCCN(C)C)nc4ccccc4c3c(=O)c2c1`, with 38.7% (inactive); and `CN1CC[C@@H](c2c(O)cc(O)c3c(=O)cc(-c4ccccc4Cl)oc23)[C@@H](O)C1`, with -29.1% (active). In the case of `O=C(/C=C/c1ccc(Cl)cc1)c1cccc(Nc2nc(Nc3ccccc3)nc(Nc3ccccc3)n2)c1` it was 95.9% (inactive). `Cc1ccc(C(O)C2=CC(=O)c3ccccc3C2=O)cc1` (stereo not given): the growth was 92.1% (inactive).

On to `C[C@@H](NC(=O)[C@@H](CC(=O)N1CCC(N2CCCCC2)CC1)N1C(=O)[C@@H](N2C(=O)OC[C@@H]2c2ccccc2)[C@H]1/C=C/c1cccc(Cl)c1)c1ccccc1`, for which the growth was 66.3% (inactive). In the case of `COc1cccc(/C=N/Nc2nc3ccccc3s2)c1OC` it was 49.9% (inactive); in that of `COc1ccc(/C=C2\COc3ccc(O)c(O)c3C2=O)cc1`, -5.92% (active). In the case of `O=C(C[P+](c1ccccc1)(c1ccccc1)c1ccccc1)C[P+](c1ccccc1)(c1ccccc1)c1ccccc1` it was -43.6% (active).

For the origin of these results see PubChem BioAssay (NCI).
